Results filed as inconclusive are left out. Active and inactive are the calls of the source. Calls come from the whole dose curve.
Assays:
[1] = biological target: Acetylcholinesterase (Homo sapiens) (UniProt P22303); experiment: Acetylcholinesterase (AChE) small molecule antagonists: colormetric cell-based qHTS assay (AID 1347395); note: nearly all actives have a fitted effect of over 30% in size
Procedure, shortened: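 Quantitative HTS in attached SH-SY5Y cells: 30 min compound exposure, then 90 min with acetylthiocholine and DTNB at 37 C; colour from thiocholine reports AChE activity.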

[2] = biological target: Acetylcholinesterase (Homo sapiens) (UniProt P22303); experiment: Acetylcholinesterase (AChE) small molecule antagonists: enzyme-based qHTS assay (AID 1347397); conditions: Potency: AChE enzyme activity inhibition; outcome: AChE enzyme activity inhibition; note: nearly all actives have a fitted effect of over 55% in size
Procedure, shortened: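 Colorimetric DTNB readout of acetylthiocholine hydrolysis, 10 min at room temperature, after 30 min room-temperature exposure of 50 mU/mL recombinant human enzyme to compound; DMSO vehicle control.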

[3] = biological target: Acetylcholinesterase (Homo sapiens) (UniProt P22303); experiment: Acetylcholinesterase (AChE) small molecule antagonists: fluorescence cell-based qHTS assay (AID 1347398); conditions: Potency: AChE activity; outcome: AChE activity; note: nearly all actives have a fitted effect of over 50% in size
Procedure, shortened: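 Cellular AChE activity read as thiocholine from acetylthiocholine hydrolysis, detected by Thiolite Green fluorescence at 490/520 nm after 40 min at room temperature. Compounds were pre-incubated 30 min at 37 C on adherent SH-SY5Y cells.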

[4] = biological target: Acetylcholinesterase (Homo sapiens) (UniProt P22303); experiment: Acetylcholinesterase (AChE) small molecule antagonists: enzyme-based qHTS assay with human liver microsomes (AID 1347399); conditions: Potency: qHTS inhibition; outcome: qHTS inhibition; note: nearly all actives have a fitted effect of over 60% in size
Procedure, shortened: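 Recombinant human AChE (50 mU/mL in the enzyme mix) and human liver microsomes (0.25 mg/mL final) were preincubated with compound and NADPH (0.25 mg/mL final) for 30 min at 37 C. Acetylthiocholine/DTNB was then added; thiocholine was read colorimetrically after 10 min at room temperature.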
% is set by controls: 0 for no effect and ±100 for the full control effect.

Chain of Acetylcholinesterase (Homo sapiens) (P22303 whole entry, looked up): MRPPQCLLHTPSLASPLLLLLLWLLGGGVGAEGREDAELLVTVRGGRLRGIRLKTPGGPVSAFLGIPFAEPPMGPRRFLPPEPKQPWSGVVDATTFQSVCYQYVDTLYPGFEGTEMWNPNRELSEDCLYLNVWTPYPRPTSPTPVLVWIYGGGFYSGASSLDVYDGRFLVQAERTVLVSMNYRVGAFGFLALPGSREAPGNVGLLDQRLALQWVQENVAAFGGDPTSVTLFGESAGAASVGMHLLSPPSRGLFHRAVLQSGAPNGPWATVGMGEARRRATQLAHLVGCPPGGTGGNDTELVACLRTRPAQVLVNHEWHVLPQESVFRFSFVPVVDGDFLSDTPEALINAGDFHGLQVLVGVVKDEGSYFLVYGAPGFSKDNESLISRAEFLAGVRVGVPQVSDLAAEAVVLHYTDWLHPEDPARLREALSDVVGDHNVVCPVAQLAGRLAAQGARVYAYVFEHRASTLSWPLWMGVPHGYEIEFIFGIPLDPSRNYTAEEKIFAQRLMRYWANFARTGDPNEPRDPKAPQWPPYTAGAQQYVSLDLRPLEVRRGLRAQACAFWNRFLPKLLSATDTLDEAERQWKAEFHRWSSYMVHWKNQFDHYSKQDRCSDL

CCCCN1C[C@H](O)[C@@H](O)[C@H](O)[C@H]1CO
inactive: Potency [1] | Potency [2] | Potency [3] | Potency [4]

Brc1nc2ccccc2s1
inactive: Potency [1] | Potency [2] | Potency [3] | Potency [4]

CC[C@@]1(O)C(=O)OCc2c1cc1n(c2=O)Cc2cc3c(CN(C)C)c(O)ccc3nc2-1
inactive: Potency [1] | Potency [2] | Potency [3] | Potency [4]

CC(CCO)CC(C)(C)C (stereo not given)
inactive: Potency [1] | Potency [2] | Potency [3] | Potency [4]

O=C(O)CCCCCCC(=O)O
inactive: Potency [1] | Potency [2] | Potency [3] | Potency [4]

O=Cc1ccc(CO)o1
inactive: Potency [1] | Potency [2] | Potency [3] | Potency [4]

CCCCCC(CC)OC(=O)CCCOc1ccc(Cl)cc1Cl (stereo not given)
inactive: Potency [1] | Potency [2] | Potency [3] | Potency [4]

CCCCCCCC(=O)OC
inactive: Potency [1] | Potency [2] | Potency [3] | Potency [4]

N[C@@H](C(=O)N[C@@H]1C(=O)N2C(C(=O)O)=C(Cl)CS[C@H]12)c1ccccc1
inactive: activity, negative = inhibition [1] -0.844% [at 10.5 µM] | activity change, negative = inhibition [2] -0.554% [at 10.5 µM] | activity change, negative = inhibition [3] 7.33% [at 10.5 µM] | activity change, negative = inhibition [4] -5.46% [at 10.5 µM]

NC(CCC(=O)O)C(=O)O (stereo not given)
inactive: Potency [1] | Potency [2] | Potency [3] | Potency [4]

CCCCCCO
inactive: Potency [1] | Potency [2] | Potency [3] | Potency [4]

CCCOCCC
inactive: Potency [1] | Potency [2] | Potency [3] | Potency [4]

CCOc1cc(OCC)c(C(C)=O)cc1OCC
inactive: Potency [1] | Potency [2] | Potency [3] | Potency [4]

CCOC(=O)c1ccc(OCCN2C[C@H](O)[C@@H](O)[C@H](O)[C@H]2CO)cc1
inactive: Potency [1] | Potency [2] | Potency [3] | Potency [4]

C[N+](C)(C)CCOC(=O)CCC(=O)OCC[N+](C)(C)C
inactive: Potency [1] | Potency [2] | Potency [3] | Potency [4]

Nc1ccc2c(c1)CN1C(=O)c3ccccc3C1=N2
inactive: activity, negative = inhibition [1] -3.06% [at 23.6 µM] | activity change, negative = inhibition [2] 1.39% [at 23.6 µM] | activity change, negative = inhibition [3] -15.4% [at 23.8 µM] | activity change, negative = inhibition [4] 6.82% [at 23.6 µM]

C/C=C1/CC2C=CC1C2 (stereo not given)
inactive: Potency [1] | Potency [2] | Potency [3] | Potency [4]

C=C(C)C(=O)OCC1CCCO1 (stereo not given)
inactive: Potency [1] | Potency [2] | Potency [3] | Potency [4]

Cc1ccc(C=O)cc1C
inactive: Potency [1] | Potency [2] | Potency [3] | Potency [4]

Cc1cccc2n[nH]nc12
inactive: Potency [1] | Potency [2] | Potency [3] | Potency [4]

Cc1cc(C(C)(C)C)c(O)c(C(C)(C)C)c1
inactive: Potency [1] | Potency [2] | Potency [3] | Potency [4]

O=C(O)Cc1cccc(-c2cc(CCCCCCc3ccc(O[C@H]4O[C@H](CO)[C@@H](O)[C@H](O)[C@@H]4O)c(-c4cccc(CC(=O)O)c4)c3)ccc2O[C@H]2O[C@H](CO)[C@@H](O)[C@H](O)[C@@H]2O)c1
inactive: activity, negative = inhibition [1] 1.5% [at 0.435 µM] | activity change, negative = inhibition [2] 1.01% [at 0.435 µM] | activity change, negative = inhibition [3] 5.75% [at 0.439 µM] | activity change, negative = inhibition [4] -1.17% [at 0.435 µM]

C/C=C(C)/C=C/C=C(C)C
inactive: Potency [1] | Potency [2] | Potency [3] | Potency [4]

CCCCCCCOC(=O)CCC
inactive: Potency [1] | Potency [2] | Potency [3] | Potency [4]

c1ccc2cc(Nc3ccc(Nc4ccc5ccccc5c4)cc3)ccc2c1
inactive: Potency [1] | Potency [2] | Potency [3] | Potency [4]

O=C(O)c1ccccc1[N+](=O)[O-]
inactive: Potency [1] | Potency [2] | Potency [3] | Potency [4]

Nc1ncnc2nc[nH]c12
inactive: Potency [1] | Potency [2] | Potency [3] | Potency [4]

O=C(CCCN1CCC(O)(c2ccc(Br)cc2)CC1)c1ccc(F)cc1
inactive: Potency [1] | Potency [2] | Potency [3] | Potency [4]

CC(C)c1nc(CN(C)C(=O)N[C@H](C(=O)N[C@@H](Cc2ccccc2)C[C@H](O)[C@H](Cc2ccccc2)NC(=O)OCc2cncs2)C(C)C)cs1
inactive: Potency [1] | Potency [2] | Potency [3] | Potency [4]

Cc1ccc(S(=O)(=O)NC(=O)NC2CCCCC2)cc1
inactive: Potency [1] | Potency [2] | Potency [3] | Potency [4]

CCOC(=O)CN1CCCC1=O
inactive: Potency [1] | Potency [2] | Potency [3] | Potency [4]

CCCCCCCCCCCC(=O)OC[C@@H](O)[C@H]1OC[C@H](OCCO)[C@H]1OCCO
inactive: Potency [1] | Potency [2] | Potency [3] | Potency [4]

Cc1ccc(C(C)(C)O)cc1
inactive: Potency [1] | Potency [2] | Potency [3] | Potency [4]

C=CC(C)(C)O
inactive: Potency [1] | Potency [2] | Potency [3] | Potency [4]

Oc1cc2ccccc2cc1O
inactive: Potency [1] | Potency [2] | Potency [3] | Potency [4]

C/C(Cl)=C/CCl
inactive: Potency [1] | Potency [2] | Potency [3] | Potency [4]

COc1ccc(/C(C)=C/C(=O)O)c(OC)c1
inactive: Potency [1] | Potency [2] | Potency [3] | Potency [4]

CC(=O)c1ccccn1
inactive: Potency [1] | Potency [2] | Potency [3] | Potency [4]

N#Cc1cc2ccccc2c2ccccc12
inactive: Potency [1] | Potency [2] | Potency [3] | Potency [4]

CN(C)CCOC(c1ccccc1)c1ccc(Br)cc1 (stereo not given)
inactive: Potency [1] | Potency [2] | Potency [3] | Potency [4]

c1ccc(CCNc2nc(-c3ccccc3)cs2)cc1
inactive: Potency [1] | Potency [2] | Potency [3] | Potency [4]

CC(C)(c1ccccc1)c1ccccc1
inactive: Potency [1] | Potency [2] | Potency [3] | Potency [4]

CC(=O)Oc1ccc2c(c1)CC[C@@H]1[C@@H]2CC[C@]2(C)[C@@H](O)CC[C@@H]12
inactive: Potency [1] | Potency [2] | Potency [3] | Potency [4]

OCc1c2ccccc2cc2ccccc12
inactive: Potency [1] | Potency [2] | Potency [3] | Potency [4]

Cc1cccc(NC(=S)N(C)C)c1
inactive: Potency [1] | Potency [2] | Potency [3] | Potency [4]

CCCCCCCCCCCCCC(=O)OC(C)C
inactive: Potency [1] | Potency [2] | Potency [3] | Potency [4]

CCCCCCCCCCCCCCCCCC#N
inactive: Potency [1] | Potency [2] | Potency [3] | Potency [4]

NS(=O)(=O)c1cc2c(cc1Cl)CN(C1CCCCC1)C2=O
inactive: Potency [1] | Potency [2] | Potency [3] | Potency [4]

C[C@](N)(Cc1ccc(O)c(O)c1)C(=O)O
inactive: Potency [1] | Potency [2] | Potency [3] | Potency [4]

Oc1ccc2ccccc2c1N=Nc1ccccc1
inactive: Potency [1] | Potency [2] | Potency [3] | Potency [4]

c1cnc2c(n1)CCCC2
inactive: Potency [1] | Potency [2] | Potency [3] | Potency [4]

CC(C)(C)NCC(O)COc1ccccc1OCC1CCCO1 (stereo not given)
inactive: Potency [1] | Potency [2] | Potency [3] | Potency [4]

CC(=O)C1=C(C)[C@@H]2C[C@@]3(C1)[C@H](C)CC[C@H]3C2(C)C
inactive: Potency [1] | Potency [2] | Potency [3] | Potency [4]

CCC(=O)O[C@]1(C(=O)CCl)[C@@H](C)C[C@H]2[C@@H]3CCC4=CC(=O)C=C[C@]4(C)[C@@]3(F)[C@@H](O)C[C@@]21C
inactive: Potency [1] | Potency [2] | Potency [3] | Potency [4]

C[Si](C)=O
inactive: activity, negative = inhibition [1] -2.31% [at 10.5 µM] | activity change, negative = inhibition [2] -1.81% [at 10.5 µM] | activity change, negative = inhibition [3] 0.274% [at 10.5 µM] | activity change, negative = inhibition [4] -0.0165% [at 10.5 µM]

O=C(O)CCC(=O)O
inactive: Potency [1] | Potency [2] | Potency [3] | Potency [4]

NCCNC(=O)c1ccc(Cl)cn1
inactive: Potency [1] | Potency [2] | Potency [3] | Potency [4]

CO[C@@H]1[C@@H](OC(N)=O)[C@@H](O)[C@H](Oc2ccc3c(O)c(NC(=O)c4ccc(O)c(CC=C(C)C)c4)c(=O)oc3c2C)OC1(C)C
inactive: Potency [1] | Potency [2] | Potency [3] | Potency [4]

C=C(C)[C@@H]1CCC2=CC(=O)C[C@@H](C)[C@]2(C)C1
inactive: Potency [1] | Potency [2] | Potency [3] | Potency [4]

CCCCCCCCCCN
inactive: Potency [1] | Potency [2] | Potency [3] | Potency [4]

— PubChem BioAssay (Tox21)
